# According to the supplement of paper PMC10037445:
# In all, about 2,900 compounds were measured (“NF-kB SEAP reporter activity, fold change vs agonist alone”: median about 0.99, highest 2% from about 2.6 on). Shown is part of a subset that was picked to be rich in the highest values.
# Experiments:
# RAW-Dual [1] = experiment: NF-kB SEAP reporter activity, fold change vs agonist alone; higher = enhanced NF-kB activity
# Procedure, shortened: (§1)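 Supernatant from RAW-Dual macrophages was read after 20 hours for IRF by QuantiLuc luminescence and for NF-κB by QuantiBlue absorbance at 620 nm. The cells (50,000 cells/well in DMEM, 384-well plates, 37 °C, 5% CO2) had received 50 nL of library stock by pin tool and, 1 h later, a PRR agonist. Reporter activity is expressed relative to agonist-alone wells as fold change, and wells were flagged cytotoxic if IncuCyte confluency was under 70% of agonist controls in both mask sets.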
# RAW-Dual [2] = experiment: NF-kB SEAP reporter activity, fold change vs agonist alone; cytotoxicity flag (confluency mask): not cytotoxic; higher = enhanced NF-kB activity
# Procedure, shortened: as §1
# RAW-Dual [3] = experiment: NF-kB SEAP reporter activity, fold change vs agonist alone; cytotoxicity flag (confluency mask): cytotoxic (confluency <70% of control); higher = enhanced NF-kB activity
# Procedure, shortened: as §1
# [4] = library stock concentration (final ~1000-fold dilution): 10 mM, cytotoxicity flag (confluency mask): not cytotoxic, agonist: Imiquimod (TLR7) […]
# [5] = library stock concentration (final ~1000-fold dilution): 10 mM, cytotoxicity flag (confluency mask): not cytotoxic, agonist: MPLA (TLR4) […]
# [6] = agonist: ODN 1826 (TLR9) 0.5 ug/mL
# [7] = agonist: Pam2CSK4 (TLR2/6) 0.1 ug/mL
# [8] = agonist: Pam3CSK4 (TLR2/1) 0.1 ug/mL
# [9] = library stock concentration (final ~1000-fold dilution): 10 mM, cytotoxicity flag (confluency mask): cytotoxic (confluency <70% of control), agonist: Imiquimod (TLR7) […]
# [10] = library stock concentration (final ~1000-fold dilution): 10 mM, cytotoxicity flag (confluency mask): cytotoxic (confluency <70% of control), agonist: MPLA (TLR4) […]
smiles,measurement,setting,value
Cc1cn(C2CC(O)C(CO)O2)c(=O)[nH]c1=O (stereo not drawn),NF-kB SEAP reporter activity,RAW-Dual [1]; [4],0.952
same,NF-kB SEAP reporter activity,RAW-Dual [1]; [5],1.03
Cc1cn(C2CC(O)C(CO)O2)c(=O)[nH]c1=O (stereo not drawn) (library stock concentration (final ~1000-fold dilution): 10 mM),NF-kB SEAP reporter activity,RAW-Dual [2]; agonist: LPS (TLR4) 0.1 ug/mL,1.16
same,NF-kB SEAP reporter activity,RAW-Dual [2]; [6],1.03
same,NF-kB SEAP reporter activity,RAW-Dual [2]; [7],1.12
same,NF-kB SEAP reporter activity,RAW-Dual [2]; [8],1.11
CC1(COc2ccc3c(c2)ncn3-c2ccc3cccc(N4CCC(N)CC4)c3n2)COC1 (library stock concentration (final ~1000-fold dilution): 10 mM),NF-kB SEAP reporter activity,RAW-Dual [3]; agonist: LPS (TLR4) 0.1 ug/mL,0.769
same,NF-kB SEAP reporter activity,RAW-Dual [3]; [6],1.59
same,NF-kB SEAP reporter activity,RAW-Dual [3]; [7],1.81
same,NF-kB SEAP reporter activity,RAW-Dual [3]; [8],1.6
CC1(COc2ccc3c(c2)ncn3-c2ccc3cccc(N4CCC(N)CC4)c3n2)COC1,NF-kB SEAP reporter activity,RAW-Dual [1]; [9],2.9
same,NF-kB SEAP reporter activity,RAW-Dual [1]; [10],1.43
COCCOc1ccc2c(c1)ncn2-c1ccc2cccc(N3CCC(N)CC3)c2n1 (library stock concentration (final ~1000-fold dilution): 10 mM),NF-kB SEAP reporter activity,RAW-Dual [3]; agonist: LPS (TLR4) 0.1 ug/mL,0.593
same,NF-kB SEAP reporter activity,RAW-Dual [3]; [6],0.758
same,NF-kB SEAP reporter activity,RAW-Dual [3]; [7],0.862
same,NF-kB SEAP reporter activity,RAW-Dual [3]; [8],1.32
COCCOc1ccc2c(c1)ncn2-c1ccc2cccc(N3CCC(N)CC3)c2n1,NF-kB SEAP reporter activity,RAW-Dual [1]; [9],2.77
same,NF-kB SEAP reporter activity,RAW-Dual [1]; [10],0.871
OCc1ccccc1OC1OC(CO)C(O)C(O)C1O (stereo not drawn),NF-kB SEAP reporter activity,RAW-Dual [1]; [4],0.917
same,NF-kB SEAP reporter activity,RAW-Dual [1]; [5],1.04
OCc1ccccc1OC1OC(CO)C(O)C(O)C1O (stereo not drawn) (library stock concentration (final ~1000-fold dilution): 10 mM),NF-kB SEAP reporter activity,RAW-Dual [2]; agonist: LPS (TLR4) 0.1 ug/mL,0.986
same,NF-kB SEAP reporter activity,RAW-Dual [2]; [6],1.08
same,NF-kB SEAP reporter activity,RAW-Dual [2]; [7],1.11
same,NF-kB SEAP reporter activity,RAW-Dual [2]; [8],1.19
COc1cccc(-c2c(C)n(Cc3c(F)cccc3C(F)(F)F)c(=O)n(CC(NCCCC(=O)O)c3ccccc3)c2=O)c1F (stereo not drawn),NF-kB SEAP reporter activity,RAW-Dual [1]; [5],1.03
COc1cccc(-c2c(C)n(Cc3c(F)cccc3C(F)(F)F)c(=O)n(CC(NCCCC(=O)O)c3ccccc3)c2=O)c1F (stereo not drawn) (library stock concentration (final ~1000-fold dilution): 10 mM),NF-kB SEAP reporter activity,RAW-Dual [2]; agonist: LPS (TLR4) 0.1 ug/mL,1.32
same,NF-kB SEAP reporter activity,RAW-Dual [2]; [6],1.06
same,NF-kB SEAP reporter activity,RAW-Dual [2]; [7],0.866
same,NF-kB SEAP reporter activity,RAW-Dual [2]; [8],0.768
C=CC1(C)CC(OC(=O)CSCCN(CC)CC)C2(C)C(C)CCC3(CCC(=O)C32)C(C)C1O (stereo not drawn),NF-kB SEAP reporter activity,RAW-Dual [1]; [5],1.12
C=CC1(C)CC(OC(=O)CSCCN(CC)CC)C2(C)C(C)CCC3(CCC(=O)C32)C(C)C1O (stereo not drawn) (library stock concentration (final ~1000-fold dilution): 10 mM),NF-kB SEAP reporter activity,RAW-Dual [2]; agonist: LPS (TLR4) 0.1 ug/mL,1.56
same,NF-kB SEAP reporter activity,RAW-Dual [2]; [6],0.725
same,NF-kB SEAP reporter activity,RAW-Dual [2]; [7],1.11
same,NF-kB SEAP reporter activity,RAW-Dual [2]; [8],0.934
Cc1sc2c(c1C)C(c1ccc(Cl)cc1)=N[C@@H](CC(=O)NCCCCCCCCNC(=O)COc1cccc3c1C(=O)N(C1CCC(=O)NC1=O)C3=O)c1nnc(C)n1-2 (stereo partly drawn) (library stock concentration (final ~1000-fold dilution): 10 mM),NF-kB SEAP reporter activity,RAW-Dual [3]; agonist: LPS (TLR4) 0.1 ug/mL,3.73
same,NF-kB SEAP reporter activity,RAW-Dual [3]; [6],1.84
same,NF-kB SEAP reporter activity,RAW-Dual [3]; [7],1.74
same,NF-kB SEAP reporter activity,RAW-Dual [3]; [8],3
Cc1sc2c(c1C)C(c1ccc(Cl)cc1)=NC(CC(=O)NCCCCNC(=O)COc1cccc3c1C(=O)N(C1CCC(=O)NC1=O)C3=O)c1nnc(C)n1-2 (stereo not drawn) (library stock concentration (final ~1000-fold dilution): 10 mM),NF-kB SEAP reporter activity,RAW-Dual [3]; agonist: LPS (TLR4) 0.1 ug/mL,7.56
same,NF-kB SEAP reporter activity,RAW-Dual [3]; [6],3.05
same,NF-kB SEAP reporter activity,RAW-Dual [3]; [7],1.99
same,NF-kB SEAP reporter activity,RAW-Dual [3]; [8],3.03
Nc1cccc2c1C(=O)N(C1CCC(=O)NC1=O)C2=O (stereo not drawn),NF-kB SEAP reporter activity,RAW-Dual [1]; [4],1.6
same,NF-kB SEAP reporter activity,RAW-Dual [1]; [5],1.07
O=C1CCC(N2C(=O)c3ccccc3C2=O)C(=O)N1 (stereo not drawn),NF-kB SEAP reporter activity,RAW-Dual [1]; [4],0.926
same,NF-kB SEAP reporter activity,RAW-Dual [1]; [5],0.792
Cc1sc2c(c1C)C(c1ccc(Cl)cc1)=N[C@@H](CC(=O)NCCCCCCCCNC(=O)COc1cccc3c1C(=O)N(C1CCC(=O)NC1=O)C3=O)c1nnc(C)n1-2 (stereo partly drawn),NF-kB SEAP reporter activity,RAW-Dual [1]; [9],1.73
same,NF-kB SEAP reporter activity,RAW-Dual [1]; [10],2.44
O=C1CCC(N2C(=O)c3ccccc3C2=O)C(=O)N1 (stereo not drawn) (library stock concentration (final ~1000-fold dilution): 10 mM),NF-kB SEAP reporter activity,RAW-Dual [2]; agonist: LPS (TLR4) 0.1 ug/mL,1.22
same,NF-kB SEAP reporter activity,RAW-Dual [2]; [6],1.01
same,NF-kB SEAP reporter activity,RAW-Dual [2]; [7],0.95
same,NF-kB SEAP reporter activity,RAW-Dual [2]; [8],1.17
Nc1cccc2c1C(=O)N(C1CCC(=O)NC1=O)C2=O (stereo not drawn) (library stock concentration (final ~1000-fold dilution): 10 mM),NF-kB SEAP reporter activity,RAW-Dual [2]; agonist: LPS (TLR4) 0.1 ug/mL,1.16
same,NF-kB SEAP reporter activity,RAW-Dual [2]; [6],1.17
same,NF-kB SEAP reporter activity,RAW-Dual [2]; [7],1.08
same,NF-kB SEAP reporter activity,RAW-Dual [2]; [8],1.35
Cc1sc2c(c1C)C(c1ccc(Cl)cc1)=NC(CC(=O)NCCCCNC(=O)COc1cccc3c1C(=O)N(C1CCC(=O)NC1=O)C3=O)c1nnc(C)n1-2 (stereo not drawn),NF-kB SEAP reporter activity,RAW-Dual [1]; [9],1.89
same,NF-kB SEAP reporter activity,RAW-Dual [1]; [10],2.59
C/C=C1/C2C=C(C)CC1(N)c1ccc(=O)[nH]c1C2 (stereo not drawn),NF-kB SEAP reporter activity,"RAW-Dual [1]; library stock concentration (final ~1000-fold dilution): 2 mM, cytotoxicity flag (confluency mask): not cytotoxic, agonist: Imiquimod (TLR7) […]",0.822
same,NF-kB SEAP reporter activity,"RAW-Dual [1]; library stock concentration (final ~1000-fold dilution): 2 mM, cytotoxicity flag (confluency mask): not cytotoxic, agonist: MPLA (TLR4) […]",1.1
C/C=C1/C2C=C(C)CC1(N)c1ccc(=O)[nH]c1C2 (stereo not drawn) (library stock concentration (final ~1000-fold dilution): 2 mM),NF-kB SEAP reporter activity,RAW-Dual [2]; agonist: LPS (TLR4) 0.1 ug/mL,1.33
same,NF-kB SEAP reporter activity,RAW-Dual [2]; [6],1.01
same,NF-kB SEAP reporter activity,RAW-Dual [2]; [7],1.14
same,NF-kB SEAP reporter activity,RAW-Dual [2]; [8],1.01
CC1c2cccc(O)c2C(=O)C2=C(O)C3(O)C(=O)C(C(N)=O)=C(O)C(N(C)C)C3C(O)C21.CC1c2cccc(O)c2C(=O)C2=C(O)C3(O)C(=O)C(C(N)=O)=C(O)C(N(C)C)C3C(O)C21.CCO.Cl.Cl.O (stereo not drawn),NF-kB SEAP reporter activity,RAW-Dual [1]; [4],0.998
same,NF-kB SEAP reporter activity,RAW-Dual [1]; [5],1.13
CC1c2cccc(O)c2C(=O)C2=C(O)C3(O)C(=O)C(C(N)=O)=C(O)C(N(C)C)C3C(O)C21.CC1c2cccc(O)c2C(=O)C2=C(O)C3(O)C(=O)C(C(N)=O)=C(O)C(N(C)C)C3C(O)C21.CCO.Cl.Cl.O (stereo not drawn) (library stock concentration (final ~1000-fold dilution): 10 mM),NF-kB SEAP reporter activity,RAW-Dual [2]; agonist: LPS (TLR4) 0.1 ug/mL,1.6
same,NF-kB SEAP reporter activity,RAW-Dual [2]; [6],0.969
same,NF-kB SEAP reporter activity,RAW-Dual [2]; [7],1.26
same,NF-kB SEAP reporter activity,RAW-Dual [2]; [8],0.938
O=C(O)/C(S)=C/c1c[nH]c2ccc(F)cc12 (library stock concentration (final ~1000-fold dilution): 10 mM),NF-kB SEAP reporter activity,RAW-Dual [2]; agonist: LPS (TLR4) 0.1 ug/mL,0.886
same,NF-kB SEAP reporter activity,RAW-Dual [2]; [6],0.864
same,NF-kB SEAP reporter activity,RAW-Dual [2]; [7],0.988
same,NF-kB SEAP reporter activity,RAW-Dual [2]; [8],0.934
O=C(O)/C(S)=C/c1c[nH]c2ccc(F)cc12,NF-kB SEAP reporter activity,RAW-Dual [1]; [4],0.865
same,NF-kB SEAP reporter activity,RAW-Dual [1]; [5],1.08
COC(=O)C1=C(C)NC(C)=C(C(=O)OCCN2CCN(C(c3ccccc3)c3ccccc3)CC2)C1c1cccc([N+](=O)[O-])c1.Cl.Cl (stereo not drawn),NF-kB SEAP reporter activity,RAW-Dual [1]; [4],0.58
same,NF-kB SEAP reporter activity,RAW-Dual [1]; [5],0.873
COC(=O)C1=C(C)NC(C)=C(C(=O)OCCN2CCN(C(c3ccccc3)c3ccccc3)CC2)C1c1cccc([N+](=O)[O-])c1.Cl.Cl (stereo not drawn) (library stock concentration (final ~1000-fold dilution): 10 mM),NF-kB SEAP reporter activity,RAW-Dual [2]; agonist: LPS (TLR4) 0.1 ug/mL,0.834
same,NF-kB SEAP reporter activity,RAW-Dual [2]; [6],0.364
same,NF-kB SEAP reporter activity,RAW-Dual [2]; [7],0.241
same,NF-kB SEAP reporter activity,RAW-Dual [2]; [8],0.405
CN(C)CCOC(c1ccccc1)c1ccccc1.Cl,NF-kB SEAP reporter activity,RAW-Dual [1]; [4],1.39
same,NF-kB SEAP reporter activity,RAW-Dual [1]; [5],0.886
CN(C)CCOC(c1ccccc1)c1ccccc1.Cl (library stock concentration (final ~1000-fold dilution): 10 mM),NF-kB SEAP reporter activity,RAW-Dual [2]; agonist: LPS (TLR4) 0.1 ug/mL,1.27
same,NF-kB SEAP reporter activity,RAW-Dual [2]; [6],0.728
same,NF-kB SEAP reporter activity,RAW-Dual [2]; [7],0.917
same,NF-kB SEAP reporter activity,RAW-Dual [2]; [8],1.1
